{"source": "PubChem BioAssay (Tox21)", "note": "A number with no mark means an inactive call. Inconclusive results are not listed. Where a call stands in place of a potency, no number is given. Calls of active or inactive are those of the source. Calls come from the whole dose curve."}
{"biological_target": "Acetylcholinesterase (Homo sapiens) (UniProt P22303)", "sequence (P22303 whole entry, looked up)": "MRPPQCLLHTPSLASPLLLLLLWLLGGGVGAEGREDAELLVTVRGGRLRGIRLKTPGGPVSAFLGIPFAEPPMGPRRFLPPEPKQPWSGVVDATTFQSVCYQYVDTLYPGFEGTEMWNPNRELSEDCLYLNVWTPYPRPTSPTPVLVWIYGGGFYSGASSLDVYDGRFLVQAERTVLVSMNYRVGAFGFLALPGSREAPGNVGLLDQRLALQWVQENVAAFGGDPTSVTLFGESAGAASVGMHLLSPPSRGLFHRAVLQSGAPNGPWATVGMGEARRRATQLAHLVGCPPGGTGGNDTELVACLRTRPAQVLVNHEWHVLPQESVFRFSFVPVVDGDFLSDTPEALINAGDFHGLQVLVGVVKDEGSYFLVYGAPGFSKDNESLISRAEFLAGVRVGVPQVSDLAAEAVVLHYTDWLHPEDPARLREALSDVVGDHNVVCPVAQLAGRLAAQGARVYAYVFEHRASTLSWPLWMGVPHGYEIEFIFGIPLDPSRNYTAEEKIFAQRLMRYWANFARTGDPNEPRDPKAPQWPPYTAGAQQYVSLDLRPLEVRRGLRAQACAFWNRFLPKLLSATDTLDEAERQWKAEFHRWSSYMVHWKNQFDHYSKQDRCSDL", "assay": "Acetylcholinesterase (AChE) small molecule antagonists: enzyme-based qHTS assay (AID 1347397); note: nearly all actives have a fitted effect of over 55% in size", "settings": "Potency: AChE enzyme activity inhibition; outcome: AChE enzyme activity inhibition; series mostly up to 115 µM", "summary_of_the_method": "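Recombinant human AChE (50 mU/mL) preincubated with compound 30 min at room temperature; acetylthiocholine plus DTNB then added, and thiocholine formation read colorimetrically after 10 min at room temperature. DMSO served as vehicle control.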"}
{"smiles": "CCc1nnc(NS(=O)(=O)c2ccc(N)cc2)s1", "Potency": "inactive"}
{"smiles": "CC(CC=O)CCCC(C)(C)O", "note": "(configuration not stated)", "Potency": "inactive"}
{"smiles": "CC(O)C(CO)C(C)O", "note": "(configuration not stated)", "Potency": "inactive"}
{"smiles": "CCO[Si](CCCN)(OCC)OCC", "Potency": "inactive"}
{"smiles": "O=C(CS)Nc1ccccc1", "Potency": "inactive"}
{"smiles": "C=CCCCCCCCCC=O", "Potency": "inactive"}
{"smiles": "CCOC(=O)[C@H](CCc1ccccc1)N[C@@H](C)C(=O)N1Cc2ccccc2C[C@H]1C(=O)O", "Potency": "inactive"}
{"smiles": "CCOCCOCC", "Potency": "inactive"}
{"smiles": "O=Cc1ccc(Cl)c(Cl)c1", "Potency": "inactive"}
{"smiles": "COS(C)(=O)=O", "Potency": "inactive"}
{"smiles": "O=C(O)c1[nH]n(-c2ccc(S(=O)(=O)O)cc2)c(=O)c1N=Nc1ccc(S(=O)(=O)O)cc1", "Potency": "inactive"}
{"smiles": "CC(=O)[C@@]1(O)CC[C@H]2[C@@H]3C[C@H](C)C4=CC(=O)CC[C@]4(C)[C@H]3CC[C@@]21C", "Potency": "inactive"}
{"smiles": "CC(C)NCC(O)c1cc(O)cc(O)c1", "note": "(configuration not stated)", "Potency": "inactive"}
{"smiles": "C#C[C@]1(O)CC[C@H]2[C@@H]3CCc4cc(OC)ccc4[C@H]3CC[C@@]21C", "Potency": "inactive"}
{"smiles": "CC(C)COC(=O)CCCCC(=O)OCC(C)C", "Potency": "inactive"}
{"smiles": "CCCCC(CC)CN1C(=O)C2C3C=CC(C3)C2C1=O", "note": "(configuration not stated)", "Potency": "inactive"}
{"smiles": "CCC1COC(=O)O1", "note": "(configuration not stated)", "Potency": "inactive"}
{"biological_target": "Acetylcholinesterase (Homo sapiens) (UniProt P22303)", "assay": "Acetylcholinesterase (AChE) small molecule antagonists: fluorescence cell-based qHTS assay (AID 1347398); note: nearly all actives have a fitted effect of over 50% in size; note: potency is the fitted concentration of half-maximal effect", "settings": "SH-SY5Y cells; Potency: AChE activity; outcome: AChE activity; series mostly up to 115 µM", "summary_of_the_method": "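SH-SY5Y cells (2000/well), attached overnight, incubated with compound 30 min at 37 C. Acetylthiocholine plus Thiolite Green then added for 40 min at room temperature. Thiocholine fluorescence (Ex/Em 490/520 nm) reports cellular AChE activity.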"}
{"smiles": "CC(C)CC(=O)OCc1ccccc1", "Potency": "inactive"}
{"smiles": "CN1CCc2cccc3c2[C@H]1Cc1ccc(O)c(O)c1-3", "Potency": "64 µM (active)"}
{"smiles": "COC(C)CCO", "note": "(configuration not stated)", "Potency": "inactive"}
{"smiles": "Nc1c(Cl)cc(Cl)cc1[N+](=O)[O-]", "Potency": "inactive"}
{"smiles": "c1ccc(CSCc2ccccc2)cc1", "Potency": "inactive"}
{"smiles": "O=C(Nc1ccccc1SSc1ccccc1NC(=O)c1ccccc1)c1ccccc1", "Potency": "inactive"}
{"smiles": "c1ccc2c(c1)c1cccc3ccc4cccc2c4c31", "Potency": "inactive"}
{"smiles": "COC(=O)CC(=O)C(C)(C)C", "Potency": "inactive"}
{"smiles": "CC(CO)(CO)C(=O)O", "Potency": "inactive"}
{"smiles": "CCCCCCCC/C=C\\CCCCCCCCN", "Potency": "inactive"}
{"smiles": "C[C@@H]1CN(c2c(F)c(N)c3c(=O)c(C(=O)O)cn(C4CC4)c3c2F)C[C@H](C)N1", "activity change, negative = inhibition": "-0.604% [at 23.8 µM]"}
{"smiles": "CC[C@H](C)C(=O)O[C@H]1C[C@H](O)C=C2C=C[C@H](C)[C@H](CC[C@@H](O)C[C@@H](O)CC(=O)O)[C@H]21", "Potency": "inactive"}
{"smiles": "CC(C)(N)CO", "Potency": "inactive"}
{"smiles": "OCCCCCCCl", "Potency": "inactive"}
{"smiles": "CSc1ccc2c(c1)N(CCC1CCCCN1C)c1ccccc1S2", "note": "(configuration not stated)", "Potency": "31.6 µM (active)"}
{"smiles": "COC(=O)CCC(=O)OC", "Potency": "inactive"}
{"smiles": "CC(O)c1ccccc1", "note": "(configuration not stated)", "Potency": "inactive"}
{"smiles": "O=C(O)CNC(=O)c1ccc(CO)o1", "Potency": "inactive"}
{"smiles": "O=Cc1ccc(O)c(O)c1O", "Potency": "inactive"}
{"smiles": "COC(CC(C)CCCC(C)(C)O)OC", "note": "(configuration not stated)", "Potency": "inactive"}
{"smiles": "CC(C)OP(=O)(CP(=O)(OC(C)C)OC(C)C)OC(C)C", "Potency": "inactive"}
{"smiles": "CC(C)N=C(N)/N=C(\\N)Nc1ccc(Cl)cc1", "Potency": "inactive"}
{"smiles": "c1ccc2nccnc2c1", "Potency": "inactive"}
{"smiles": "CCc1nnc(NS(=O)(=O)c2ccc(N)cc2)s1", "Potency": "inactive"}
{"smiles": "CC(CC=O)CCCC(C)(C)O", "note": "(configuration not stated)", "Potency": "inactive"}
{"smiles": "CC(O)C(CO)C(C)O", "note": "(configuration not stated)", "Potency": "inactive"}
{"smiles": "CCO[Si](CCCN)(OCC)OCC", "Potency": "inactive"}
{"smiles": "O=C(CS)Nc1ccccc1", "Potency": "inactive"}
{"smiles": "C=CCCCCCCCCC=O", "Potency": "inactive"}
{"smiles": "CCOC(=O)[C@H](CCc1ccccc1)N[C@@H](C)C(=O)N1Cc2ccccc2C[C@H]1C(=O)O", "Potency": "inactive"}
{"smiles": "CCOCCOCC", "Potency": "inactive"}
{"smiles": "O=Cc1ccc(Cl)c(Cl)c1", "Potency": "inactive"}
{"smiles": "COS(C)(=O)=O", "Potency": "inactive"}
{"smiles": "O=C(O)c1[nH]n(-c2ccc(S(=O)(=O)O)cc2)c(=O)c1N=Nc1ccc(S(=O)(=O)O)cc1", "Potency": "inactive"}
{"smiles": "CC(=O)[C@@]1(O)CC[C@H]2[C@@H]3C[C@H](C)C4=CC(=O)CC[C@]4(C)[C@H]3CC[C@@]21C", "Potency": "inactive"}
{"smiles": "CC(C)NCC(O)c1cc(O)cc(O)c1", "note": "(configuration not stated)", "Potency": "inactive"}
{"smiles": "C#C[C@]1(O)CC[C@H]2[C@@H]3CCc4cc(OC)ccc4[C@H]3CC[C@@]21C", "Potency": "inactive"}
{"smiles": "CC(C)COC(=O)CCCCC(=O)OCC(C)C", "Potency": "inactive"}
{"smiles": "CCCCC(CC)CN1C(=O)C2C3C=CC(C3)C2C1=O", "note": "(configuration not stated)", "Potency": "inactive"}
{"smiles": "CCC1COC(=O)O1", "note": "(configuration not stated)", "Potency": "inactive"}
